In PubChem BioAssay AID1159580 (chemical genetic matrix, 2015):
Where “and” joins values, the source holds several entries; their conditions need not be identical. Identical values can stand only once. Among all 5,500 compounds or so, about 2,000 (36%) were called active. About 18% were inconclusive and are not listed. Rule as the data show it: active = normalized growth mostly below about 0.91 (no sharp cut-off); inconclusive = no clear call, values can overlap the other calls; inactive = mostly above about 0.92. Some of the results follow.

Experiment: chemical genetic growth profiling, strain panel (AID 1159580);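 also: tested at 20 µM; growth read once vehicle control cultures reached saturation at 30 °C; 1 = growth at the plate median or of vehicle wells; lower values mean less growth of the strain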
Settings: S. cerevisiae deletion strains, growth OD

Measured: normalized growth

O=C(/C=C/c1ccccc1)c1ccc(O[C@@H]2O[C@H](CO)[C@@H](O)[C@H](O)[C@H]2O)cc1O
inactive: locus YAL021C, strain ccr4, active compounds read low 0.97 | locus YAL026C, strain drs2, active compounds read low 0.923 | locus YAL030W, strain snc1, active compounds read low 0.933 | locus YBR009C, strain hhf1, active compounds read low 0.935 | locus YBR021W, strain FUR4, active compounds read low 0.883 | locus YBR171W, strain sec66, active compounds read low 0.914 | locus YBR229C, strain ROT2, active compounds read low 0.922 | locus YBR279W, strain paf1, active compounds read low 0.96 | locus YCL011C, strain gbp2, active compounds read low 0.938 | locus YCL016C, strain dcc1, active compounds read low 0.925 | locus YCL069W, strain vba3, active compounds read low 0.96 | locus YCR088W, strain abp1, active compounds read low 0.923 | locus YDL005C, strain med2, active compounds read low 0.955 | locus YDL035C, strain GPR1, active compounds read low 0.926 | locus YDL040C, strain nat1, active compounds read low 0.937 | locus YDL074C, strain BRE1, active compounds read low 0.861 | locus YDL101C, strain DUN1, active compounds read low 0.943 | locus YDR069C, strain doa4, active compounds read low 0.974 | locus YDR137W, strain rgp1, active compounds read low 0.947 | locus YDR162C, strain NBP2, active compounds read low 0.944 | locus YDR195W, strain ref2 1 | locus YDR334W, strain swr1, active compounds read low 0.95 | locus YDR335W, strain msn5, active compounds read low 0.938 | locus YDR392W, strain spt3, active compounds read low 0.787 | locus YEL003W, strain gim4, active compounds read low 0.931 | locus YEL037C, strain rad23, active compounds read low 0.945 | locus YEL061C, strain CIN8 (second series), active compounds read low 0.928 | locus YER015W, strain faa2, active compounds read low 0.938 | locus YER111C, strain swi4, active compounds read low 0.935 | locus YFR010W, strain ubp6, active compounds read low 0.951 | locus YGL078C, strain dbp3, active compounds read low 0.948 | locus YGL167C, strain pmr1, active compounds read low 0.947 | locus YGL227W, strain vid30, active compounds read low 0.932 | locus YGL248W, strain PDE1, active compounds read low 0.936 | locus YGR252W, strain gcn5, active compounds read low 0.79 | locus YHR013C, strain ard1, active compounds read low 0.941 | locus YHR027C, strain rpn1, active compounds read low 0.957 | locus YHR030C, strain SLT2, active compounds read low 0.922 and 0.953 | locus YHR079C, strain IRE1, active compounds read low 0.918 | locus YHR142W, strain chs7, active compounds read low 0.882 | locus YIL066C, strain RNR3, active compounds read low 0.906 | locus YIL073C, strain SPO22, active compounds read low 0.956 | locus YJL092W, strain hpr5, active compounds read low 0.926 | locus YJL095W, strain BCK1 (second series), active compounds read low 0.944 | locus YJL095W, strain BCK1, active compounds read low 0.923 and 0.945 | locus YJL115W, strain asf1, active compounds read low 0.941 | locus YJL129C, strain trk1, active compounds read low 0.897 | locus YJL154C, strain vps35, active compounds read low 0.942 | locus YJL166W, strain qcr8, active compounds read low 0.928 | locus YJL187C, strain SWE1 (second series), active compounds read low 0.93 | locus YJL187C, strain SWE1, active compounds read low 0.95 | locus YJR043C, strain POL32, active compounds read low 0.893 | locus YJR066W, strain TOR1, active compounds read low 0.857 | locus YJR075W, strain HOC1, active compounds read low 0.913 | locus YKL009W, strain mrt4, active compounds read low 0.906 | locus YKL160W, strain elf1, active compounds read low 0.911 | locus YKL190W, strain CNB1, active compounds read low 0.934 | locus YKR026C, strain gcn3, active compounds read low 0.933 | locus YKR091W, strain srl3, active compounds read low 0.938 | locus YLL041C, strain sdh2, active compounds read low 0.937 | locus YLR027C, strain aat2, active compounds read low 0.937 | locus YLR039C, strain RIC1, active compounds read low 0.918 | locus YLR058C, strain SHM2, active compounds read low 0.93 | locus YLR113W, strain HOG1, active compounds read low 0.937 | locus YLR221C, strain rsa3, active compounds read low 0.934 | locus YLR258W, strain gsy2, active compounds read low 0.916 | locus YLR262C, strain YPT6 (second series), active compounds read low 0.911 | locus YLR262C, strain YPT6, active compounds read low 0.949 | locus YLR320W, strain mms22, active compounds read low 0.894 | locus YLR357W, strain rsc2, active compounds read low 0.929 | locus YML032C, strain rad52, active compounds read low 0.916 | locus YML120C, strain ndi1, active compounds read low 0.933 | locus YMR058W, strain fet3, active compounds read low 0.931 | locus YMR125W, strain sto1, active compounds read low 0.938 | locus YMR205C, strain PFK2, active compounds read low 0.922 | locus YMR231W, strain pep5, active compounds read low 0.947 | locus YMR307W, strain GAS1, active compounds read low 0.692 | locus YNL067W, strain RPL9B, active compounds read low 0.945 | locus YNL071W, strain lat1, active compounds read low 0.942 | locus YNL183C, strain NPR1, active compounds read low 0.911 | locus YNL209W, strain ssb2, active compounds read low 0.937 | locus YNL233W, strain BNI4, active compounds read low 0.877 | locus YNL248C, strain rpa49, active compounds read low 0.896 | locus YNL322C, strain KRE1 (second series), active compounds read low 0.921 | locus YNL322C, strain KRE1, active compounds read low 0.936 | locus YNR049C, strain mso1, active compounds read low 0.919 | locus YNR052C, strain pop2, active compounds read low 0.92 | locus YOL006C, strain TOP1, active compounds read low 0.879 | locus YOL012C, strain htz1 1.32 | locus YOR001W, strain rrp6, active compounds read low 0.953 | locus YOR061W, strain CKA2, active compounds read low 0.933 | locus YOR070C, strain gyp1, active compounds read low 0.93 | locus YOR080W, strain dia2, active compounds read low 0.948 | locus YOR106W, strain vam3, active compounds read low 0.9 | locus YOR231W, strain MKK1, active compounds read low 0.952 | locus YOR270C, strain vph1, active compounds read low 0.925 | locus YOR290C, strain snf2, active compounds read low 0.941 | locus YPL051W, strain arl3, active compounds read low 0.931 | locus YPL055C, strain LGE1, active compounds read low 0.901 | locus YPL240C, strain hsp82, active compounds read low 0.932 | locus YPL256C, strain CLN2, active compounds read low 0.889
active: locus YBL061C, strain skt5, active compounds read low 0.886 | locus YBR023C, strain chs3, active compounds read low 0.912 | locus YBR231C, strain swc5, active compounds read low 0.899 | locus YCL029C, strain bik1, active compounds read low 0.889 | locus YCL061C, strain MRC1, active compounds read low 0.919 | locus YDL185W, strain tfp1, active compounds read low 0.885 | locus YDL192W, strain arf1, active compounds read low 0.829 | locus YDR001C, strain nth1, active compounds read low 0.916 | locus YDR101C, strain arx1, active compounds read low 0.892 | locus YDR159W, strain sac3, active compounds read low 0.855 | locus YDR297W, strain sur2, active compounds read low 0.921 | locus YDR318W, strain mcm21, active compounds read low 0.892 | locus YDR388W, active compounds read low 0.877 | locus YDR502C, strain sam2, active compounds read low 0.882 | locus YEL061C, strain CIN8, active compounds read low 0.918 | locus YER016W, strain bim1, active compounds read low 0.921 | locus YER110C, active compounds read low 0.869 | locus YER155C, strain BEM2 (second series), active compounds read low 0.853 | locus YER155C, strain BEM2, active compounds read low 0.912 | locus YER167W, strain BCK2, active compounds read low 0.9 | locus YGL086W, strain mad1, active compounds read low 0.885 | locus YGL173C, strain kem1, active compounds read low 0.899 | locus YGL240W, strain doc1, active compounds read low 0.853 | locus YGL253W, strain hxk2, active compounds read low 0.902 | locus YGR135W, strain pre9, active compounds read low 0.886 | locus YHR079C, strain IRE1 (second series), active compounds read low 0.886 | locus YHR094C, strain hxt1, active compounds read low 0.888 | locus YHR129C, strain ARP1, active compounds read low 0.91 | locus YHR200W, strain rpn10, active compounds read low 0.873 | locus YIL125W, strain kgd1, active compounds read low 0.895 | locus YIR030C, strain dcg1, active compounds read low 0.881 | locus YJL134W, strain LCB3, active compounds read low 0.917 | locus YJL164C, strain tpk1, active compounds read low 0.91 | locus YJL168C, strain set2, active compounds read low 0.888 | locus YKL068W, active compounds read low 0.905 | locus YKL085W, strain MDH1 (second series), active compounds read low 0.902 | locus YKL085W, strain MDH1, active compounds read low 0.902 | locus YKR001C, strain vps1, active compounds read low 0.819 | locus YLL001W, strain dnm1, active compounds read low 0.896 | locus YLL026W, active compounds read low 0.924 | locus YLR102C, strain apc9, active compounds read low 0.891 | locus YLR268W, strain sec22, active compounds read low 0.88 | locus YLR330W, strain CHS5, active compounds read low 0.904 | locus YLR342W, strain FKS1 (second series), active compounds read low 0.767 | locus YLR342W, strain FKS1, active compounds read low 0.865 | locus YLR370C, strain arc18, active compounds read low 0.91 | locus YLR371W, strain rom2, active compounds read low 0.756 | locus YLR384C, strain iki3, active compounds read low 0.907 | locus YLR418C, strain cdc73, active compounds read low 0.739 | locus YML016C, strain PPZ1, active compounds read low 0.909 | locus YML124C, strain tub3, active compounds read low 0.897 | locus YMR078C, strain ctf18, active compounds read low 0.9 | locus YMR129W, active compounds read low 0.91 | locus YMR223W, strain ubp8, active compounds read low 0.877 | locus YNL250W, strain rad50, active compounds read low 0.892 | locus YNL271C, strain bni1, active compounds read low 0.858 | locus YNL298W, strain CLA4, active compounds read low 0.884 | locus YNL307C, strain MCK1, active compounds read low 0.887 | locus YOL147C, strain pex11, active compounds read low 0.903 | locus YOR069W, strain VPS5, active compounds read low 0.917 | locus YOR083W, strain WHI5, active compounds read low 0.859 | locus YOR136W, strain idh2, active compounds read low 0.912 | locus YOR144C, strain elg1, active compounds read low 0.886 | locus YOR184W, strain ser1, active compounds read low 0.864 | locus YOR265W, strain rbl2, active compounds read low 0.926 | locus YOR316C, strain cot1, active compounds read low 0.9 | locus YPL078C, strain atp4, active compounds read low 0.891 | locus YPL106C, strain sse1, active compounds read low 0.811 | locus YPL241C, strain CIN2, active compounds read low 0.916 | locus YPR119W, strain clb2, active compounds read low 0.885 | locus YPR141C, strain kar3, active compounds read low 0.877 | locus YPR163C, strain tif3, active compounds read low 0.899 | locus YPR167C, strain met16, active compounds read low 0.916 | strain wtn01, active compounds read low 0.859
